A short description of this assay: reducers of endogenous Her2 protein level, primary screen, SKBR3 breast tumor cells, AlphaScreen, ATP viability (AID 461).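 Also: percent of carrier control wells set as 100% viability.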 The conditions noted are these: 18-24 h, measured here: SKBR3 viability, ATP luminescence, at 10 µM. In general terms: Bead proximity is the source of the signal in Alpha formats.
On to `CCC(=O)Nc1c2c(nn1-c1ccccc1C)CSC2`, for which the viability came to 86.5%.

Take `CCOC(=O)C1CCN(C(=O)COc2ccc(Cl)cc2Cl)CC1`: the viability amounted to 109%.

Turning to `CC1CC(=O)C2=C(C1)OC(N)=C(C#N)C2c1coc2ccccc2c1=O` (stereo not given), the viability is 108%.

As to `CN(C1CCS(=O)(=O)C1)S(=O)C12CC3CC(CC(C3)C1)C2` (stereo not given), the viability was determined as 83%.

For the compound `S=c1[nH]nc(Cc2ccccc2)n1-c1ccccc1`, the viability was found to be 108%.

As for `Cc1cccc(Cc2nnc(NC(=O)c3cccc(S(=O)(=O)N4CCOCC4)c3)s2)c1`, the viability came to 107%.

As to `COC(=O)[C@H](C)NC(=O)Nc1cc(OC)ccc1OC`, the viability stood at 121%.

As for `COc1ccccc1NC(=O)C1=C(C)Nc2nnnn2C1c1ccccc1OC` (stereo not given), the viability came out at 94%.

As to `Cn1c(CNc2nc(-c3ccccc3)cs2)nnc1SCC(=O)N1CCc2ccccc21`, the viability turned out to be 96.5%.

For `CCOC(=O)N1CCN(C(=O)c2n[nH]c(=O)c3ccccc23)CC1`, the viability was determined as 85%.

In the case of `O=C(CN1CCCN(S(=O)(=O)c2ccc(Br)cc2)CC1)Nc1ccc2cn[nH]c2c1`, the viability was 106%.

On to `O=C(OCc1ccccc1F)c1ccc2c(c1)OCCO2`, for which the viability came to 122%.

As for `CCN(CC)S(=O)(=O)c1ccc2c(c1)nc(SCC(=O)NC1CC1)n2-c1ccccc1OC`, the viability was 92.5%.

Consider `CCC(Sc1nc2sc(C(=O)OC)c(C)c2c(=O)n1N)C(=O)NCC1CCCO1` (stereo not given), for which the viability worked out at 102%.

As to `O=C(COc1ccccc1)Nc1ccc(-c2nnc(-c3ccco3)o2)cc1`, the viability came out at 128%.

Consider `O=C(CSc1nnnn1C1CCCC1)Nc1cccc(NC(=O)c2ccco2)c1`, for which the viability was determined as 91.5%.

With `CCCCCc1c(O)nc(SCC(=O)NCC2CCCO2)[nH]c1=O` (stereo not given), the viability came to 96%.

Regarding `c1ccc(N=P(c2nc3ccccc3o2)(N2CCOCC2)N2CCOCC2)cc1`, the viability was 119%.

On to `Cc1nn(S(=O)(=O)N2CCCCC2)c(C)c1Br`, for which the viability turned out to be 95%.

For `Cc1cc2oc(=O)cc(C)c2c(=O)o1`, the viability stood at 101%.

As for `N#CCCn1ccc(NC(=O)c2ccc(Cl)cc2)n1`, the viability was found to be 79%.

As to `S=c1[nH]nc(-c2ccco2)n1-c1cccc2ccccc12`, the viability amounted to 102%.

Regarding `CCOC(=O)c1c(-c2ccc(C)o2)csc1NC(=O)COC(=O)c1cccs1`, the viability is 93%.

Consider `CCOc1cc2[nH]c(=O)n(CCCCC(=O)N3CCCCCC3)c(=O)c2cc1OCC`, for which the viability was found to be 90%.

On to `Clc1ccc(-n2ncc3c(NCCCn4ccnc4)ncnc32)cc1`, for which the viability worked out at 87%.

With `COc1ccc(OC)c(C2C3=C(CCCC3=O)Nc3c2c(=O)n(C)c(=O)n3C)c1` (stereo not given), the viability turned out to be 106%.

As for `COc1ccc(NC(=O)CN2CCN(CC(=O)Nc3cc(OC)cc(OC)c3)CC2)cc1`, the viability turned out to be 79%.

With `Clc1cc2c(c(Cn3cnc4ccccc43)c1)OCOC2`, the viability worked out at 109%.

Turning to `N#Cc1c2n(c(=S)n(-c3ccccn3)c1=O)CCCCC2`, the viability amounted to 81.5%.

Consider `N#Cc1c(NC(=O)c2ccc(Br)o2)n(-c2ccccc2)c2nc3ccccc3nc12`, for which the viability came to 86.5%.

With `COCCn1nnnc1C(c1ccc(OC)cc1)N1CCN(c2ccccc2F)CC1` (stereo not given), the viability amounted to 100%.

Consider `COc1cc(-c2nnc(SCc3c(F)cccc3Cl)o2)cc(OC)c1OC`, for which the viability is 70.5%.

As to `COC(=O)Cc1c(C)nc2nc(-c3ccco3)[nH]n2c1=O`, the viability was 110%.

For `CCOC(=O)CSc1nc2cccnc2n1-c1ccc(F)cc1`, the viability was determined as 108%.

As to `COCCn1c(NCc2ccc(C)cc2)nc2c1c(=O)[nH]c(=O)n2C`, the viability was determined as 108%.

Regarding `Clc1ccc2nc(N3CCCCC3)[nH]c2c1`, the viability came out at 90.5%.

On to `Cc1nnc(C)c2c(C)n(-c3ccc(Br)cc3)c(C)c12`, for which the viability was 110%.

As for `O=C(NCC(F)(F)F)N1CCOCC1`, the viability was 96%.

With `O=C(O)CC1SC(=Nc2cccc(C(F)(F)F)c2)NC1=O` (stereo not given), the viability turned out to be 111%.

With `COc1ccc2c(c1)OC(O)(C(F)F)CC2=O` (stereo not given), the viability is 116%.

The term viability denotes a read-out of living cells in per cent, often relative to untreated cells.

The values are drawn from PubChem BioAssay.
